# Data from publication PMC7862700, “An all-to-all approach to the identification of sequence-specific readers for epigenetic DNA modifications on cytosine”.
# How the values were obtained:
# Assay in all cases: DAPPL (digital affinity profiling via proximity ligation, sequencing); 10 mM Tris-HCl pH 7.5, 50 mM NaCl, 1 mM DTT, 4% glycerol, room temperature, 30 min; GST-TFs on glutathione beads, 16-mer random dsDNA library, 0.1% formaldehyde crosslink after washing; high values mean tight binding
# [1] = target: T1, FEV (Homo sapiens, UniProt Q99581 1-238); conditions: protein: recombinant; tags: N-terminal GST; dsDNA, one strand shown
# T1 sequence: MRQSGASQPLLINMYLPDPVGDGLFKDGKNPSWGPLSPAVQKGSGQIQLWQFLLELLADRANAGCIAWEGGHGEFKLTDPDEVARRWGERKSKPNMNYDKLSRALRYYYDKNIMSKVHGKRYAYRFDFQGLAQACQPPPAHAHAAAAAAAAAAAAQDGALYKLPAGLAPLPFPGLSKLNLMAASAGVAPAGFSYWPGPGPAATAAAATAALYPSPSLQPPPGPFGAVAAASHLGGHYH
# How it was run: (§1)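 Human transcription factors were made in yeast as GST fusions, captured on glutathione beads and barcoded with DNA. With a tag-only sample included, the pool was incubated with 200 nmole of a random double-stranded 16-mer DNA library in Tris/NaCl/DTT/glycerol buffer at room temperature for 30 min, then crosslinked with 0.1% formaldehyde after washing, ligated by proximity, amplified and sequenced. For binding signal, each hexamer's read frequency for a factor is divided by its frequency for the tag-only sample.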
# [2] = target: ETV5 (Homo sapiens, UniProt P41161 1-510); conditions: protein: recombinant; tags: N-terminal GST; dsDNA, one strand shown
# How it was run: as §1
# [3] = target: HSF1 (Homo sapiens, UniProt Q00613 1-529); conditions: protein: recombinant; tags: N-terminal GST; chain copies: 3; dsDNA, one strand shown
# How it was run: as §1
# [4] = target: T2, SPIC (Homo sapiens, UniProt Q8N5J4 1-248); conditions: protein: recombinant; tags: N-terminal GST; dsDNA, one strand shown
# T2 sequence: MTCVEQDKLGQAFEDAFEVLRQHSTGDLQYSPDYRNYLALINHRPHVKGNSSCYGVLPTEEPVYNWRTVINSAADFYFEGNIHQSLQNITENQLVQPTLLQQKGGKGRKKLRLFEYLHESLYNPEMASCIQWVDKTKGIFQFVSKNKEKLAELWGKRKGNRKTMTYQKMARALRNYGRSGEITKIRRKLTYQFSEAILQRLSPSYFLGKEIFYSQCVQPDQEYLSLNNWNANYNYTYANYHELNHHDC
# How it was run: as §1
# [5] = target: ELF4 (Homo sapiens, UniProt Q99607 1-663); conditions: protein: recombinant; tags: N-terminal GST; dsDNA, one strand shown
# How it was run: as §1
# [6] = target: T3, ELK4 (Homo sapiens, UniProt P28324-2 1-405); conditions: protein: recombinant; tags: N-terminal GST; dsDNA, one strand shown
# T3 sequence: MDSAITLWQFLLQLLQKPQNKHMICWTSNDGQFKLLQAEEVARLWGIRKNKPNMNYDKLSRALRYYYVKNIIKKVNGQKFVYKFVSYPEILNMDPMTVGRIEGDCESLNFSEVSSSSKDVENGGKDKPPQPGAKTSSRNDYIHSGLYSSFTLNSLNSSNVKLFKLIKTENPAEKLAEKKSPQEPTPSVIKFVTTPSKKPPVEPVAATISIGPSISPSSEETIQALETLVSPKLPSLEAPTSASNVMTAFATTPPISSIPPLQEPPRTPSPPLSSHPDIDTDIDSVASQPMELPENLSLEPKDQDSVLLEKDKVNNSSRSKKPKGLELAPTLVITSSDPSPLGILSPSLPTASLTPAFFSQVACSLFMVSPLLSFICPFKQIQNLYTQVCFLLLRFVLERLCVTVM
# How it was run: as §1
# [7] = target: T4, ETV2 (Homo sapiens, UniProt O00321 1-342); conditions: protein: recombinant; tags: N-terminal GST; dsDNA, one strand shown
# T4 sequence: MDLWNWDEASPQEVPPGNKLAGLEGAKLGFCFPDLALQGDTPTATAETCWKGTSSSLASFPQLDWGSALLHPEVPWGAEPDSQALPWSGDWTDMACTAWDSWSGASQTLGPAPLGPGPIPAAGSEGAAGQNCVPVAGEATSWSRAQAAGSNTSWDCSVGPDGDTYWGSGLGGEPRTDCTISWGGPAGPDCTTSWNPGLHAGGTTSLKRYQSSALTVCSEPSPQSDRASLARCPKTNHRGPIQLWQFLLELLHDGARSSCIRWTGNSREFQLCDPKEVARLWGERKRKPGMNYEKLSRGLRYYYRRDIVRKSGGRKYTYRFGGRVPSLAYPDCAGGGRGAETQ
# How it was run: as §1
# [8] = target: T5, ELF3 (Homo sapiens, UniProt P78545 1-371); conditions: protein: recombinant; tags: N-terminal GST; dsDNA, one strand shown
# T5 sequence: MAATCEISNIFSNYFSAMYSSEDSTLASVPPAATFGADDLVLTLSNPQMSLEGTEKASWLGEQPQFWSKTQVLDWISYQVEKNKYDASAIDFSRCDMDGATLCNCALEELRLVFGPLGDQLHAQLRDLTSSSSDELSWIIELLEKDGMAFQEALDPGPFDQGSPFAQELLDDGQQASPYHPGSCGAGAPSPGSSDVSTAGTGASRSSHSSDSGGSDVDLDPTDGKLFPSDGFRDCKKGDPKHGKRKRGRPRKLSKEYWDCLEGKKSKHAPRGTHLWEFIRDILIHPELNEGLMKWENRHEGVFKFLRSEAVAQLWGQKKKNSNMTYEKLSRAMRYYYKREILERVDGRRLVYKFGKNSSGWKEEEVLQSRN
# How it was run: as §1
# [9] = target: CRX (Homo sapiens, UniProt O43186 1-299); conditions: protein: recombinant; tags: N-terminal GST; dsDNA, one strand shown
# How it was run: as §1
# [10] = target: ETV1 (Homo sapiens, UniProt P50549 1-477); conditions: protein: recombinant; tags: N-terminal GST; dsDNA, one strand shown
# How it was run: as §1
# [11] = target: T6, ERF (Homo sapiens, UniProt P50548 1-548); conditions: protein: recombinant; tags: N-terminal GST; dsDNA, one strand shown
# T6 sequence: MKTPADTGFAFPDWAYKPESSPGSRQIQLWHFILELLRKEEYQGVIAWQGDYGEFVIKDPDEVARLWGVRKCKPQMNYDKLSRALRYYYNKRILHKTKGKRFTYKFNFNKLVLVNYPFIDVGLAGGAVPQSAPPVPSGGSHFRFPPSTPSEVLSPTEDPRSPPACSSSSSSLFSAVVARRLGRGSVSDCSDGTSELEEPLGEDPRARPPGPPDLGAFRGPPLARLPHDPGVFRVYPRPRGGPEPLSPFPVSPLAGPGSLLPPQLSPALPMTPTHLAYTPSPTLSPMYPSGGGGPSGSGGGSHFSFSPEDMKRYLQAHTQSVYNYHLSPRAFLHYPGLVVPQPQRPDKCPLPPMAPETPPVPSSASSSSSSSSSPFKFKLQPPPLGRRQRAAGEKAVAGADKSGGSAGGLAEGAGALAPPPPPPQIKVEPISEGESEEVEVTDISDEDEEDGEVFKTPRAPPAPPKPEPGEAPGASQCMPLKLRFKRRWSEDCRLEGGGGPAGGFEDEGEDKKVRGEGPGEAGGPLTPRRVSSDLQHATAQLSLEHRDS
# How it was run: as §1
# [12] = target: T7, ETV3L (Homo sapiens, UniProt Q6ZN32 1-361); conditions: protein: recombinant; tags: N-terminal GST; dsDNA, one strand shown
# T7 sequence: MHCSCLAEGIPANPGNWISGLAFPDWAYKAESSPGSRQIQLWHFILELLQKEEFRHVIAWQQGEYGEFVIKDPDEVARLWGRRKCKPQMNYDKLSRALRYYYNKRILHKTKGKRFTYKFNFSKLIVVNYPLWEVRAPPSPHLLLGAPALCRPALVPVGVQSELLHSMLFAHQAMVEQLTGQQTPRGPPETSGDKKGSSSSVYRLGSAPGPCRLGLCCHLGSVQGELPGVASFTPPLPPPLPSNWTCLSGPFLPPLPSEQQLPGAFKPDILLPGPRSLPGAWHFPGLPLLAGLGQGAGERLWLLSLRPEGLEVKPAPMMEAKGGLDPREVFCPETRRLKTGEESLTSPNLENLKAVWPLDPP
# How it was run: as §1
# [13] = target: T8, ETS2 (Homo sapiens, UniProt P15036 1-469); conditions: protein: recombinant; tags: N-terminal GST; dsDNA, one strand shown
# T8 sequence: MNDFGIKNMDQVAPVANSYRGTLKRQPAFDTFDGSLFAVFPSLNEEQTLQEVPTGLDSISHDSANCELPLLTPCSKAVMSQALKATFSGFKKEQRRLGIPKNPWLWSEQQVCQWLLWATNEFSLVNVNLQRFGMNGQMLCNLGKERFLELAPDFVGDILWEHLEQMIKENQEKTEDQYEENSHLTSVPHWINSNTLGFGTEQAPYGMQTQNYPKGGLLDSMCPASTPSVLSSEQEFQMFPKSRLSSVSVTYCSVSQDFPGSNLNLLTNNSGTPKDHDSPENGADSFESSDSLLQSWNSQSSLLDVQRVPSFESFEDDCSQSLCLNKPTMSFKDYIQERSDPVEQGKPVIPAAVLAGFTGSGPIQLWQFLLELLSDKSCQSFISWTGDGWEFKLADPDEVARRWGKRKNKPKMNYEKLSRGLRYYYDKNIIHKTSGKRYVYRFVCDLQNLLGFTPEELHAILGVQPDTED
# How it was run: as §1
# [14] = target: T9, SPDEF (Homo sapiens, UniProt O95238 1-335); conditions: protein: recombinant; tags: N-terminal GST; dsDNA, one strand shown
# T9 sequence: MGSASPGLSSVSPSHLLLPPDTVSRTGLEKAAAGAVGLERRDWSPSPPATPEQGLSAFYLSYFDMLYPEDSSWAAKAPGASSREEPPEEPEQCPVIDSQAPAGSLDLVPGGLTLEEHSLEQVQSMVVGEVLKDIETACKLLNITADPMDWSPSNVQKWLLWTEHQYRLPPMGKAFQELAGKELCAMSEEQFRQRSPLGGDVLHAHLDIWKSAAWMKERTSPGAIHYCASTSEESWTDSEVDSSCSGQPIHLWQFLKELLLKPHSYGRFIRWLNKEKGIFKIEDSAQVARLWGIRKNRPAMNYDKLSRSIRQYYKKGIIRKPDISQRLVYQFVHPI
# How it was run: as §1
# [15] = target: T10, ETV7 (Homo sapiens, UniProt Q9Y603 1-341); conditions: protein: recombinant; tags: N-terminal GST; dsDNA, one strand shown
# T10 sequence: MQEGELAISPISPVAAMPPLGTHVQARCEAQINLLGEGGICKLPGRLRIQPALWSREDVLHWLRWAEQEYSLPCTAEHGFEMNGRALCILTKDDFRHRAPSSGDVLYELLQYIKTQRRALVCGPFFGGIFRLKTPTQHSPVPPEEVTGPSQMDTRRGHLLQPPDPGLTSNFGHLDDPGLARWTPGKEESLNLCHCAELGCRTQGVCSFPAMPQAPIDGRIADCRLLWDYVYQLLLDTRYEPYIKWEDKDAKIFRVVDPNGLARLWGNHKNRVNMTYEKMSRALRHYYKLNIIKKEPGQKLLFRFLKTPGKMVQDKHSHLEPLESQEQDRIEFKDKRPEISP
# How it was run: as §1
# [16] = target: T11, ELF5 (Homo sapiens, UniProt Q9UKW6-2 1-255); conditions: protein: recombinant; tags: N-terminal GST; dsDNA, one strand shown
# T11 sequence: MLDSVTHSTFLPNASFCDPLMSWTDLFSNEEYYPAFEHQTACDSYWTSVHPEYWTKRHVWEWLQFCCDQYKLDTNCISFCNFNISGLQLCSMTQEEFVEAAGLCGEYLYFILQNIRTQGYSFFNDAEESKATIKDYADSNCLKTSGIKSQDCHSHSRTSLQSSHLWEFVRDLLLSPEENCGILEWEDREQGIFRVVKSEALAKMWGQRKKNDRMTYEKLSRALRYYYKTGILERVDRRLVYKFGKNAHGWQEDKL
# How it was run: as §1
# [17] = target: T12, ETV3 (Homo sapiens, UniProt P41162-2 1-143); conditions: protein: recombinant; tags: N-terminal GST; dsDNA, one strand shown
# T12 sequence: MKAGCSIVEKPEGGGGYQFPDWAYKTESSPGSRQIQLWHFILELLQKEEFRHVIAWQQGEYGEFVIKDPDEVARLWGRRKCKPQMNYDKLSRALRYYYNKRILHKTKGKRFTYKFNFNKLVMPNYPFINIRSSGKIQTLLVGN
# How it was run: as §1
# [18] = target: ETV6 (Homo sapiens, UniProt P41212 1-452); conditions: protein: recombinant; tags: N-terminal GST; dsDNA, one strand shown
# How it was run: as §1
# Sequence of CRX (O43186 whole entry): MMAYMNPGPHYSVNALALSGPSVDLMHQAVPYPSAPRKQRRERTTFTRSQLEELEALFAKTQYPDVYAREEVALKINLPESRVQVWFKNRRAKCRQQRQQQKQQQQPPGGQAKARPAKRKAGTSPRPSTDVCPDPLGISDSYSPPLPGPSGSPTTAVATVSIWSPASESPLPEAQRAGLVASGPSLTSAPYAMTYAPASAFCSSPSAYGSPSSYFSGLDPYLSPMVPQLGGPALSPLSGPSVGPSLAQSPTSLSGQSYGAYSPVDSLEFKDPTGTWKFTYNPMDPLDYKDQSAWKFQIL
# Sequence of ETV1 (P50549 whole entry): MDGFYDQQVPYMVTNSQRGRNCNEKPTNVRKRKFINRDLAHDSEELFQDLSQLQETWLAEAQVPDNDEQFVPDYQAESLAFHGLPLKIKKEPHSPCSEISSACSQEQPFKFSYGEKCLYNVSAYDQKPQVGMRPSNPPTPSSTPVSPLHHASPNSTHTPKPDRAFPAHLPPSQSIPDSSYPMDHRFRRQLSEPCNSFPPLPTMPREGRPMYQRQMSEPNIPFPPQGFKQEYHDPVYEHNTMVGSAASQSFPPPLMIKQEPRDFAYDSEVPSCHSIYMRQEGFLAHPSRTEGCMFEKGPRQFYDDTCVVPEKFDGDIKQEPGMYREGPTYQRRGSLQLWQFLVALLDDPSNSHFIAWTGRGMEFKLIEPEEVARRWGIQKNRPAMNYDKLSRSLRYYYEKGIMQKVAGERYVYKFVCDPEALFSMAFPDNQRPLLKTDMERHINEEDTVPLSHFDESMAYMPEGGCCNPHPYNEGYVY
# Sequence of ELF4 (Q99607 whole entry): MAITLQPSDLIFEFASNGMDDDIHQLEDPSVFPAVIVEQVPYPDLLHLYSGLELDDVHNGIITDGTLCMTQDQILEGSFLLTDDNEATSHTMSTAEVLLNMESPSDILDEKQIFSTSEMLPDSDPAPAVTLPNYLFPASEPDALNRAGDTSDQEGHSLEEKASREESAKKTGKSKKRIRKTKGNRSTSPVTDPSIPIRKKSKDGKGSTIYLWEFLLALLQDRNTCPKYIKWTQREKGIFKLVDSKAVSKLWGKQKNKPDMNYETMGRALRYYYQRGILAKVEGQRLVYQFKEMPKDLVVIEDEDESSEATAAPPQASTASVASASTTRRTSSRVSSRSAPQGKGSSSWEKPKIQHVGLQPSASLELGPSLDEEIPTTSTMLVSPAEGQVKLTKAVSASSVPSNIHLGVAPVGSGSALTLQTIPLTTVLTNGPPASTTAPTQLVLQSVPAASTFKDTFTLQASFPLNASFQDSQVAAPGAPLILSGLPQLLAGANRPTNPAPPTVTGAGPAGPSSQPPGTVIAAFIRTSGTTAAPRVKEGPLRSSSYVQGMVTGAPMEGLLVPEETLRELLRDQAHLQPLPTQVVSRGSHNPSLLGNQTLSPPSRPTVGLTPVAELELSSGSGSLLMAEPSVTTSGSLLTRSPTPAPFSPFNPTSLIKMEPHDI
# Sequence of HSF1 (Q00613 whole entry): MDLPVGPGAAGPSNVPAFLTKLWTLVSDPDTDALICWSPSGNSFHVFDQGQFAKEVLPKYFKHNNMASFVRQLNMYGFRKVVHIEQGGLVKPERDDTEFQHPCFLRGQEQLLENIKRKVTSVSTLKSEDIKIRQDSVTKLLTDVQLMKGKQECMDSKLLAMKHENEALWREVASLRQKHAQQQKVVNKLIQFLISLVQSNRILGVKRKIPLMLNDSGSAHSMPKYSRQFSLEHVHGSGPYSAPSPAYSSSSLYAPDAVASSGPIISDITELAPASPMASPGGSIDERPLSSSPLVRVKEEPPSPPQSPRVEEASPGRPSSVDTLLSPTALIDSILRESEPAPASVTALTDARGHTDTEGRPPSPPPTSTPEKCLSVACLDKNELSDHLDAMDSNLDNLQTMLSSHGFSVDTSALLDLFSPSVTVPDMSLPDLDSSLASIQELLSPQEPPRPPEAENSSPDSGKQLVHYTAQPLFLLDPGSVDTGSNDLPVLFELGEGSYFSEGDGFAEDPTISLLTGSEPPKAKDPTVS
# Sequence of ETV5 (P41161 whole entry): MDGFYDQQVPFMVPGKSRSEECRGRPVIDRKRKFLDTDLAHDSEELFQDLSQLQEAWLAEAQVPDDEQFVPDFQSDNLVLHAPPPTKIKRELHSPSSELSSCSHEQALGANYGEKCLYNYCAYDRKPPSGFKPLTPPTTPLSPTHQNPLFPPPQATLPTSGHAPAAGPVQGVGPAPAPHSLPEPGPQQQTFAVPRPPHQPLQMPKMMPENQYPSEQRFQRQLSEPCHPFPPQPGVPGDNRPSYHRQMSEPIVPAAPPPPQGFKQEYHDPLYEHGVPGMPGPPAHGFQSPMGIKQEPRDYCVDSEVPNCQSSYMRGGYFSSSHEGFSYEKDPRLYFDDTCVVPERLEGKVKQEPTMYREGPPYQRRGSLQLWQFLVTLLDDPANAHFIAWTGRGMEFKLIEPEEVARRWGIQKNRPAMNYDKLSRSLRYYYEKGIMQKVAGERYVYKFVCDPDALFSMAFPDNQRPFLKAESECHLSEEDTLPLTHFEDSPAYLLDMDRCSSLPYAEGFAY
# Sequence of ETV6 (P41212 whole entry): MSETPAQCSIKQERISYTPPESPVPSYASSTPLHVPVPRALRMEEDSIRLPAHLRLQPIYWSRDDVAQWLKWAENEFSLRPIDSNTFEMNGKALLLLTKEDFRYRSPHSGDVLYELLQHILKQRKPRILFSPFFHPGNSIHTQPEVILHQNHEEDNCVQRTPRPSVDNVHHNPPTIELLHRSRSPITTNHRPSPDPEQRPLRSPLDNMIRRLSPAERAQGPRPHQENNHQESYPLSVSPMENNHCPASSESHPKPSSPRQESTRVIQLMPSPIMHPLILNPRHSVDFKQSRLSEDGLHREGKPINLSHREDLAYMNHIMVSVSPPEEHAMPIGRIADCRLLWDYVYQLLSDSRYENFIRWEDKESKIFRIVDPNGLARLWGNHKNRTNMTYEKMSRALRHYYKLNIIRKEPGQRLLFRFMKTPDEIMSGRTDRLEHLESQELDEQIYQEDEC
sequence,measurement,setting,value
GACCTT,binding signal,[1],"1.6 fold enrichment (6-mer frequency, TF over GST control)"
same,binding signal,[2],"1.55 fold enrichment (6-mer frequency, TF over GST control)"
same,binding signal,[3],"1.52 fold enrichment (6-mer frequency, TF over GST control)"
same,binding signal,[4],"1.74 fold enrichment (6-mer frequency, TF over GST control)"
same,binding signal,[5],"1.73 fold enrichment (6-mer frequency, TF over GST control)"
same,binding signal,[6],"1.61 fold enrichment (6-mer frequency, TF over GST control)"
same,binding signal,[7],"1.63 fold enrichment (6-mer frequency, TF over GST control)"
same,binding signal,[8],"1.49 fold enrichment (6-mer frequency, TF over GST control)"
same,binding signal,[9],"1.31 fold enrichment (6-mer frequency, TF over GST control)"
same,binding signal,[10],"1.48 fold enrichment (6-mer frequency, TF over GST control)"
same,binding signal,[11],"1.5 fold enrichment (6-mer frequency, TF over GST control)"
same,binding signal,[12],"1.64 fold enrichment (6-mer frequency, TF over GST control)"
same,binding signal,[13],"1.49 fold enrichment (6-mer frequency, TF over GST control)"
same,binding signal,[14],"1.66 fold enrichment (6-mer frequency, TF over GST control)"
same,binding signal,[15],"1.41 fold enrichment (6-mer frequency, TF over GST control)"
same,binding signal,[16],"1.62 fold enrichment (6-mer frequency, TF over GST control)"
same,binding signal,[17],"1.5 fold enrichment (6-mer frequency, TF over GST control)"
same,binding signal,[18],"1.5 fold enrichment (6-mer frequency, TF over GST control)"
